Bioassay records deposited in PubChem by National Center for Advancing Translational Sciences (NCATS).
Hits are enriched below; roughly 12% of the tested compounds scored in any of these assays.
Pf growth 96h: inhibits malaria parasite growth, 96 h | 320,000 tested, 6.9% active | Potency, µM (highest dose often 28.7 µM), usual class: inhibitors | P. falciparum luciferase reporter growth, 96 h
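Luminescence readout: decreased luciferase signal marks inhibited growth of reporter-expressing P. falciparum in infected red cells (2% hematocrit, 0.05% parasitemia final), exposed to compound two generations (96 h, 37 C, 5% CO2).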
SARS PLP yeast: SARS-CoV PLP inhibition in yeast. S. cerevisiae expressing SARS-CoV PLpro, growth rescue. Potency, µM (top dose mostly 32.9 µM), usual class: activators. 330,000 tested, 0.19% active. AID 485353; calls by dose curve; note: nearly all actives have a fitted effect of over 55% in size
NS1 inh: influenza NS1 inhibition; 270,000 tested, 0.4% active; Potency, µM (titrated, usually from 46.1 µM); calls by dose curve; note: actives are rising curves; nearly all actives have a fitted effect of over 50% in size
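Compounds were scored for reversing the slow growth caused by influenza A NS1 in S. cerevisiae, measured by optical density at 600 nm. Assay medium contained 2% galactose at pH 6.0; NS1-free yeast of the same strain were the positive control.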
AMA1-RON2 inh: disrupts binding of P. falciparum AMA1 to RON2; AlphaScreen AMA1-biotinylated RON2 peptide binding; Potency, µM (highest dose often 58.2 µM), most hits filed as inhibitors; 360,000 tested, 0.2% active; AID 720542; note: nearly all actives have a fitted effect of over 45% in size
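AMA1 (3D7) with his tag at 25 nM final met compounds first, then biotinylated RON2 peptide at 25 nM; detection used donor plus acceptor beads, 10 µg/mL apiece, read by AlphaScreen after 30 min at room temperature.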
Pf growth 48h: P. falciparum growth inhibition at 48 hours (one generation) | Potency, µM (highest dose often 28.7 µM), usual class: inhibitors | P. falciparum luciferase growth in erythrocytes, 48 h | 310,000 tested, 5.9% active
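Read-out is firefly luciferase luminescence from an integrated reporter in P. falciparum, so falling signal marks reduced parasite growth. Infected erythrocytes were at 2% hematocrit and 0.1% parasitemia (final) in Albumax-supplemented RPMI 1640.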
HCV inh: inhibitors of hepatitis C virus infection; Huh7.5.1 HCVcc-Cre infection, luciferase reporter, 44 h; Potency, µM (highest dose often 41.8 µM), most hits filed as inhibitors; 340,000 tested, 3.4% active; AID 651820
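After 44 h co-culture of compound, cells and HCVcc-Cre (~0.5 moi), substrate is added for 15 min at room temperature and luciferase measured over 15 sec. Cells were seeded at 1,000/well and pre-cultured 4 h.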
A number is an active result; – = inactive; ? = inconclusive; · = no result given; [ ] = remark or other dose. Unless noted, calls come from the whole dose curve; as a rule, active = well fitted curve in the direction sought with a large enough effect; inconclusive = small, poorly fitted or top-dose-only effect, or another doubt; inactive = no such curve, though single readings can be large; an effect the other way counts as inactive or inconclusive.

SMILES | Pf growth 96h | SARS PLP yeast | NS1 inh | AMA1-RON2 inh | Pf growth 48h | HCV inh
C[C@H]1CN([C@@H](C)CO)C(=O)CCCn2nncc2CO[C@@H]1CN(C)C(=O)NC1CCCCC1 | · | · | · | – | · | ·
CC1CCCCC1NC(=O)C1CCC(CNc2c(N3CCCCC3)c(=O)c2=O)CC1 (stereo unspecified) | – | – | – | – | – | –
Cc1ccc(C(OCCN(C)C)c2cccc(C(F)(F)F)c2)cc1 (stereo unspecified) | ? | – | – | – | ? | ?
N#CC(OC(=O)c1ccccc1)c1cccc([N+](=O)[O-])c1 (stereo unspecified) | · | · | · | – | · | –
O=C(Nc1ccc(Cl)cc1)N1CC1 | · | · | · | – | · | ?
COc1ccccc1/C=N/Nc1cc(C)nc(N2CCOCC2)n1 | ? | – | – | – | ? | –
Cc1ccc2sc(N(CCCN(C)C)C(=O)CCS(=O)(=O)c3ccccc3)nc2c1C | 6.57µM | – | – | – | – | ?
Cc1ccc(N2C(=O)C3ON(c4ccccc4)C(c4ccncc4)C3C2=O)cc1 (stereo unspecified) | · | – | – | – | – | –
Cc1cccc(OCC(O)Cn2c(=N)n(CCN3CCCCC3)c3ccccc32)c1 (stereo unspecified) | 2.6µM | – | – | – | 2.9µM | 7.1µM
COC(=O)C1=C(c2ccc(Cl)c(C(F)(F)F)c2)C[C@@H]2CC[C@H]1N2C(=O)NCCOc1ccccc1 | 4.7µM | – | · | – | 12µM | ?
C[n+]1c2n(c3ccccc31)N=C(c1ccc(-c3ccccc3)cc1)CS2 | ? | – | – | – | ? | 7.1µM
CCOC(=O)c1ccccc1NC(=O)CN(c1ccccc1OCC)S(C)(=O)=O | – | ? | – | – | 9.3µM | –
CN1C(=O)C2ON(c3ccccc3)C(c3cccs3)C2C1=O (stereo unspecified) | 9.3µM | – | – | – | – | –
CCOC(=O)c1c(NC(=O)C2CC2)sc2c1CC(C)(C)OC2 | – | – | – | – | 12µM | ?
COc1cc(N=Nc2ccc(C)cc2S(N)(=O)=O)c(C)cc1N | · | · | · | ? | · | 25µM
O=C(CSc1nnc(CNC(=O)c2cccs2)o1)Nc1cccc(Cl)c1 | – | – | – | – | – | –
O=C(Oc1cccccc1=O)c1ccccc1 | 15µM | – | – | – | ? | –
C=C(Br)Cn1c(CCC)nc2ccccc21 | 10.4µM | – | – | – | – | –
O=C(Nc1ccc(Cl)cc1)N1CCN(c2ccccc2)CC1 | 12µM | – | – | – | ? | ?
CCCCn1c(N)c(N(CCC(C)C)C(=O)CN2C(=O)C3CCCCC3C2=O)c(=O)[nH]c1=O (stereo unspecified) | – | – | – | – | – | –
CCNC(=S)N1CCN(c2nc(-c3cccc(OC)c3)cs2)CC1 | 10µM | – | – | – | ? | ?
O=C(c1ccc(-c2nc3ccccc3s2)o1)N1CCN(c2ccccc2O)CC1 | 5.22µM | – | – | – | ? | ?
CCN=C(NC#N)SCc1c(F)cccc1Cl | – | – | – | – | – | ?
CCN(c1ccccc1)S(=O)(=O)c1ccc(C(=O)Nc2ncccc2C)cc1 | – | – | · | – | ? | ?
COc1ccc2oc(=N)c(-c3nnc4n3CCCCC4)cc2c1 | · | – | – | – | – | –
SMILES | Pf growth 96h | SARS PLP yeast | NS1 inh | AMA1-RON2 inh | Pf growth 48h | HCV inh
Cc1ccc(S(=O)(=O)N(C)C)cc1NC(=O)c1c(-c2c(F)cccc2Cl)noc1C | ? | – | – | – | 11.7µM | –
COc1ccc(OC)c(NC(=O)CSc2ncnc3c2cnn3-c2ccccc2Cl)c1 | – | – | – | – | 10µM | 0.89µM
Cc1cccc(-n2nc3c(c2NC(=O)c2ccc(S(=O)(=O)N4CCOCC4)cc2)CSC3)c1C | – | – | – | – | 12µM | –
CSc1cccc(NC(=O)/C=C/c2ccc(Cl)cc2)c1 | – | – | – | – | – | 13µM
CC(C)NC(=O)CSc1nccc(-c2cccs2)n1 | – | – | – | – | – | –
CCOc1ccc(-c2nc[nH]c2[N+](=O)[O-])cc1 | ? | – | · | – | – | –
C/C(=N\N1CCN(c2ccccc2)CC1)c1ccc(O)cc1 | – | – | – | – | – | –
CC[C@@H]1Cc2[nH][nH]c(=O)c2[C@H](c2ccc(Cl)cc2)O1 | · | · | · | – | · | ·
O=c1c2ccccc2nc(-c2ccco2)n1-c1ccncc1 | ? | – | – | – | – | –
CC(=O)Nc1sc(N/N=C/c2ccc(C)cc2)nc1-c1ccc(C)cc1 | ? | – | – | – | ? | –
CCOc1ccc(CNC(=O)c2ccccc2NC(=O)C2=CSCCO2)cc1 | – | – | – | – | ? | –
COCCNC(=S)N1CCN(c2nc(-c3cccc(OC)c3)cs2)CC1 | ? | – | – | – | – | 13µM
O=C(O)c1nc(-c2ccccc2)[nH]c1C(=O)O | · | · | – | · | · | ·
NNCc1ccccc1 | · | · | · | 32µM | · | –
COc1ccc(OCC(O)Cn2c(=N)n(Cc3ccccc3)c3ccccc32)cc1 (stereo unspecified) | ? | – | – | – | ? | 10µM
Nc1nc(CN2CCN(c3cccc(Cl)c3)CC2)nc(N2CCCc3ccccc32)n1 | · | – | – | – | ? | –
CNc1ccccc1-n1ccc(-c2ccccc2)n1 | · | – | – | ? | – | ?
C/C(=N/Nc1nc(-c2ccccc2)cc(-c2ccccc2)n1)c1ccc(N)cc1 | ? | – | 7.9µM | · | ? | –
CCOC(=O)c1c(NC(=O)CCN2C(=O)c3ccccc3C2=O)sc(C(=O)OC(C)C)c1C | ? | – | – | – | – | ?
COc1cccc(CN(C)C(=O)C(CCSC)NS(=O)(=O)c2ccc3c(c2)OCCO3)c1OC (stereo unspecified) | ? | – | · | – | 12µM | ?
Nc1nc(N)nc(-c2cc([N+](=O)[O-])ccc2O)n1 | 2.08µM | – | · | – | – | –
COc1ccc(N2CCN(CCNC(=O)Nc3ccc(C)cc3Cl)CC2)cc1 | 2.33µM | – | – | – | – | –
CN(CC(=O)Nc1ccc(F)cc1)CC(=O)N1CCCC1 | – | – | · | – | – | –
Cc1cc(Oc2cc(NN3CCCCC3)c([N+](=O)[O-])cc2[N+](=O)[O-])c(C(=O)c2ccccc2)cc1Cl | 8.3µM | – | – | ? | ? | –
CCc1c(C#N)c(N)nc(SCC(=O)OCc2ccccc2)c1C#N | ? | – | – | – | 9.3µM | –
